A short description of test [1]: NCI Yeast Anticancer Drug Screen. Data for the rad50 strain (AID 155).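 Note: 0% = growth of vehicle-only cultures of the same strain.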 As to conditions: S. cerevisiae rad50 strain growth inhibition; at 50.0 µM; stronger effect = higher value. In short, it runs like this:
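Inhibition values express reduced yeast growth in compound-treated cultures relative to vehicle-treated controls.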

The nature of test [2]: NCI Yeast Anticancer Drug Screen. Data for the mec2-1 strain (AID 157). As to conditions: S. cerevisiae mec2-1 strain, at 50.0 µM, stronger effect = higher value. In short, it runs like this: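 Readout is yeast growth inhibition, normalised to vehicle-treated controls, in the mec2-1 strain exposed to compound.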
The nature of test [3]: NCI Yeast Anticancer Drug Screen. Data for the sgs1 mgt1 strain (AID 161).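 Note: 0% = growth of cultures given vehicle only.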 The conditions noted are these: S. cerevisiae sgs1 mgt1 strain, at 50.0 µM, stronger effect = higher value. In short, it runs like this:
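Percent growth inhibition was derived by comparing compound-exposed mutant yeast with vehicle-exposed cultures. The strain carries alterations in DNA damage repair.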

Test [4] in a line: NCI Yeast Anticancer Drug Screen. Data for the cln2 rad14 strain (AID 165).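 Note: 0% = growth equal to vehicle treated cultures.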 As to conditions: S. cerevisiae cln2 rad14 strain, at 50.0 µM, stronger effect = higher value. In short, it runs like this: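 Relative to vehicle controls, growth inhibition of compound-treated cln2 rad14 yeast was recorded.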
Test [5] in a line: NCI Yeast Anticancer Drug Screen. Data for the bub3 strain (AID 167). As to conditions: S. cerevisiae bub3 mutant strain, at 50.0 µM, stronger effect = higher value. In short, it runs like this: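 Steps: expose the mutant yeast strain to compound; grow alongside vehicle-treated cultures; measure growth; express inhibition against the vehicle cultures.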
Test [6] is described as follows: NCI Yeast Anticancer Drug Screen. Data for the mlh1 rad18 strain (AID 175). The conditions noted are these: S. cerevisiae mlh1 rad18 strain growth inhibition; at 50.0 µM; stronger effect = higher value. In short, it runs like this:
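Test agents were incubated with a yeast strain of defined genotype (DNA damage repair defect). Inhibition of growth was derived by comparison with vehicle-exposed cultures.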

About 79,000 compounds went through this panel and 15% of them were active in at least one assay; those are over-represented in the sample as a whole. Unmarked numbers belong to inactive results. The source made the active and inactive calls. Cut-off read from the data, not from the text of the source: active = growth inhibition above about 70%; inactive = the rest.

From PubChem BioAssay (NCI) come the findings set out here.

As to `OC1CCC(O)[C@H]2[C@@H]1[C@@H]1S[C@H]2c2ccccc21` (some centres undefined), the growth inhibition is -2.55% in test [1]; -14.8% in test [2]; -22.4% in test [3]; 1.7% in test [4]; -10.3% in test [5]; -1.85% in test [6].

In the case of `CC(C)CNc1ncnc2c1ncn2C`, the growth inhibition in test [1] is -2.2%; in test [2] it was -4.85%; in test [3], -4%; in test [4], -18.9%; in test [5] it was 1.1%; in test [6] it was -0.25%.

`CN(C)CC1CCC(=C2CCCC2)C1=O` (centres undefined): the growth inhibition is -8.9% in test [1]; -10.7% in test [2]; 11.8% in test [3]; 6.2% in test [4]; 3.6% in test [5]; 20.6% in test [6].

Regarding `CC1(C)OC2COC3(CO)OC(C)(C)OC3C2O1` (centres undefined), the growth inhibition in test [1] was -2.2%; in test [2] it was 20.6%; in test [3], 15.4%; in test [4] it was -65.5%; in test [5], 15.2%; in test [6], 17.4%.

Take `CCCCCC(=O)Nc1ccccc1`: the growth inhibition in test [1] was 4.95%; in test [2], -6.3%; in test [3], 1.7%; in test [4], -29.4%; in test [5] it was -10.9%; in test [6], -3.25%.

As for `N#Cc1nc[nH]c1C(N)=O`, the growth inhibition in test [1] was -2.4%; in test [2], 0.25%; in test [3] it was -14.2%; in test [4], 11.8%; in test [5], 11%; in test [6], 6.25%.

Turning to `N=C(N=C(C(Cl)(Cl)Cl)C(Cl)(Cl)Cl)N=C(C(Cl)(Cl)Cl)C(Cl)(Cl)Cl`, the growth inhibition in test [1] is 8.75%; in test [2], 15.3%; in test [3] it was 11.1%; in test [4] it was -8.55%; in test [5] it was -24.2%; in test [6], 19.6%.

As for `CC(=O)c1ccc(NC(=O)CSc2nc(C)nc3c2sc(=S)n3-c2ccccc2)cc1`, the growth inhibition in test [1] is -15.1%; in test [2], -10.8%; in test [3] it was -0.1%; in test [4] it was -24.1%; in test [5] it was -8.2%; in test [6] it was -22.1%.

For the compound `CCOC(=O)CC(=O)Nc1cc(C)cc(C)n1`, the growth inhibition in test [1] was 2.1%; in test [2], 14.5%; in test [3] it was 9.5%; in test [4], 32.6%; in test [5], 25.1%; in test [6] it was 5.7%.

`CCC1=NCCO1`: the growth inhibition in test [1] is 5.85%; in test [2], 0.25%; in test [3], -2.1%; in test [4] it was 4%; in test [5], 28.1%; in test [6] it was -11.7%.

As to `Cc1ccc(/C=C/C(=O)C(C)(C)CN2CCCCC2)cc1`, the growth inhibition in test [1] was 35.6%; in test [2], -9.05%; in test [3], 25.1%; in test [4], 14.3%; in test [5] it was 10%; in test [6], 17.9%.

For `CCC/C=N/NS(=O)(=O)c1ccc(C)cc1`, the growth inhibition in test [1] is 32.1%; in test [2], 15.7%; in test [3] it was 30.8%; in test [4], 11.8%; in test [5], -29.9%; in test [6], 12.6%.

Turning to `CCOC(=O)/C(C#N)=C/c1ccc(Br)cc1`, the growth inhibition was 15.7% in test [1]; 0.8% in test [2]; 0.3% in test [3]; -4.25% in test [4]; 7.5% in test [5]; 21.3% in test [6].

Regarding `CCN(CC)CCC(=O)O`, the growth inhibition is -13.4% in test [1]; -19.4% in test [2]; -7% in test [3]; 5.95% in test [4]; -10.7% in test [5]; -5.2% in test [6].

For the compound `C[C@]12CCC(=O)C=C1CC[C@@H]1[C@@H]2C(=O)C[C@@]2(C)[C@H]1CC[C@]2(O)C(=O)C=O`, the growth inhibition in test [1] was -5%; in test [2], -1.4%; in test [3] it was 13.8%; in test [4], 16.9%; in test [5], -10.8%; in test [6], 2.45%.

In the case of `Cc1nc2c3c4c(sc3nc(C)n2n1)CCCC4`, the growth inhibition in test [1] is 1%; in test [2] it was 10.3%; in test [3], 22.2%; in test [4], 80.4% (active); in test [5] it was 7.3%; in test [6] it was 12%.

For the compound `CCC(CO)Nc1nc2c(c(=O)n(C)c(=O)n2C)n1CCO` (centres undefined), the growth inhibition in test [1] is -21.9%; in test [2] it was -1.9%; in test [3], 1%; in test [4], 8.15%; in test [5], -14.7%; in test [6], -4.75%.

For `CC(C)=CCNc1ncnc2c1c(C#N)cn2C1OC(CO)C(O)C1O` (centres undefined), the growth inhibition in test [1] is -1.2%; in test [2] it was -23.7%; in test [3] it was -23.4%; in test [4] it was 15.7%; in test [5], -17.5%; in test [6], -5.95%.

As for `Cc1ccc(/C=N/n2c(Cc3ccccc3)n[nH]c2=O)cc1`, the growth inhibition in test [1] is 16.9%; in test [2], 5.1%; in test [3], 3.65%; in test [4], 11.8%; in test [5], 4.25%; in test [6], 25.6%.

Take `COc1cc(/C=C/C=C2\CCC/C(=C\C=C\c3ccc(O)c(OC)c3)C2=O)ccc1O`: the growth inhibition was 14.4% in test [1]; -0.05% in test [2]; 11.2% in test [3]; 19.3% in test [4]; 10.8% in test [5]; 14.2% in test [6].

Take `NCCNCCCNCCN`: the growth inhibition in test [1] is 7.85%; in test [2], -2.4%; in test [3], 7.95%; in test [4], -2.45%; in test [5], 27.4%; in test [6], 6.45%.

Turning to `O=C(c1ccccc1O)N1CCCCC1`, the growth inhibition in test [1] was 32.1%; in test [2], 25.2%; in test [3], 12.5%; in test [4] it was 13.9%; in test [5], 16.6%; in test [6], 11.3%.

Take `CC(=O)/C=C/N(C)c1ccc(O)cc1`: the growth inhibition is 40.6% in test [1]; 2.3% in test [2]; -6.45% in test [3]; 9.3% in test [4]; 5.55% in test [5]; -26.2% in test [6].

In the case of `CN(C)CCCOC(=O)C(O)(Cc1ccccc1)C1CC1` (centres undefined), the growth inhibition in test [1] was 10.7%; in test [2] it was 15.4%; in test [3], 6.25%; in test [4], 5.35%; in test [5] it was 28.6%; in test [6], 15.1%.

Take `COC(=O)C(CC(=O)Nc1ccc(Cl)c(Cl)c1)C(=O)C(=O)NC1C2CC3CC(C2)CC1C3` (centres undefined): the growth inhibition in test [1] is -3.15%; in test [2], 13.8%; in test [3] it was -14.1%; in test [4] it was 7.8%; in test [5] it was -8.65%; in test [6] it was -9.05%.

Consider `COc1cc(Br)c(C=O)cc1OC`, for which the growth inhibition was 10.5% in test [1]; 22.9% in test [2]; 13.6% in test [3]; -16.1% in test [4]; 2.95% in test [5]; 5.5% in test [6].

Take `O=C(N/N=C1\CCc2ccccc2C1)N/N=C1\CCc2ccccc2C1`: the growth inhibition was 20.4% in test [1]; 17.1% in test [2]; 11.7% in test [3]; -5.85% in test [4]; -18.9% in test [5]; 9.6% in test [6].

Consider `CCOCCOC(=O)c1ccc(C(N)=NC2CCCCC2)cc1`, for which the growth inhibition in test [1] is 0.05%; in test [2], -2.4%; in test [3] it was 3.75%; in test [4], -4.1%; in test [5], 0.1%; in test [6], -1.4%.

Consider `COc1cc(CC2c3cc(OC)c(OC)cc3CC[N+]2(C)C)c(Oc2cc(CC3c4cc(OC)c(OC)cc4CC[N+]3(C)C)ccc2OC)cc1OC` (centres undefined), for which the growth inhibition was 8.35% in test [1]; 10.1% in test [2]; -0.85% in test [3]; -4.45% in test [4]; -6.05% in test [5]; 28.6% in test [6].

`C[n+]1cccc(C(=O)O)c1`: the growth inhibition is 5.25% in test [1]; 2.75% in test [2]; 8.65% in test [3]; -9.05% in test [4]; 17.8% in test [5]; 10.1% in test [6].

Consider `C[N+](C)(C)c1ccc(C(=O)[O-])cc1`, for which the growth inhibition in test [1] was 3.55%; in test [2], 18.8%; in test [3], -0.4%; in test [4], 0.55%; in test [5] it was 16%; in test [6] it was 8.1%.

As for `CC[n+]1c([S-])nn(C)c1-c1cnccn1`, the growth inhibition in test [1] is -2.8%; in test [2] it was -4.9%; in test [3] it was -9.05%; in test [4] it was -13.9%; in test [5] it was 24%; in test [6], -12.5%.

Consider `CC1=C(C(=O)NCc2ccccc2)C(/C=C/c2ccccc2)C(C(=O)NCc2ccccc2)=C(C)N1`, for which the growth inhibition is 46% in test [1]; 16.1% in test [2]; 23.7% in test [3]; -22.1% in test [4]; 4.55% in test [5]; 34.3% in test [6].

As for `Nc1ccc(C(=O)NN2C(=O)C(Cl)C2c2ccccc2)cc1` (centres undefined), the growth inhibition in test [1] is -30.2%; in test [2], -31.8%; in test [3], -62.5%; in test [4], -1.8%; in test [5] it was -30.4%; in test [6] it was -38.2%.

Regarding `CC1(C)CC(=O)c2c(N)n[nH]c2C1`, the growth inhibition in test [1] was -0.35%; in test [2] it was 3.1%; in test [3], -8.55%; in test [4] it was -2.2%; in test [5] it was 1.35%; in test [6], -15%.

As for `CN(C)CCC(N)(P(=O)([O-])[O-])P(=O)([O-])[O-].N.N.[Pt+2]`, the growth inhibition in test [1] is -24.5%; in test [2], 2.2%; in test [3], 3.15%; in test [4] it was 12.9%; in test [5] it was 12.3%; in test [6], 3.95%.

With `CC(C)(C)C(=O)C1C(=O)c2ccccc2C1=O`, the growth inhibition in test [1] was 50.6%; in test [2] it was 21.8%; in test [3], 54%; in test [4] it was -35.5%; in test [5], 5.95%; in test [6], 31.9%.

Regarding `COc1c(OC)c(C(C)C)c2c(c1C(=O)O)C(=O)OC2=O`, the growth inhibition in test [1] is -5.6%; in test [2] it was 10.9%; in test [3] it was 11.2%; in test [4] it was -14.9%; in test [5], -7.5%; in test [6] it was -7.75%.

For `COc1cc(C#N)cc(OC)c1OC`, the growth inhibition in test [1] is 26%; in test [2] it was -14.8%; in test [3] it was 2.85%; in test [4] it was 1.45%; in test [5], 1.85%; in test [6], -12.2%.
